Screening data deposited in PubChem BioAssay by several laboratories.
AI-2 QS mod – Vibrio harveyi AI-2 quorum sensing modulation | 0.4% of 300,000 active | AID 2094 | Vibrio harveyi JMH597 AI-2 luminescence/OD600 ratio, 9 h; active compounds read low; strain lacks LuxN and CqsS sensors; 0 = neutral-control median | activity change, % at 7.5 µM; in the data active means activity change below about -75%, passing the limit was not always enough;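 further: luminescence divided by OD600 gain over 9 h not by final OD600 alone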
Mot1-301 SUMO – inhibitors of SUMOylation pathway: yeast Mot1-301 growth rescue. 1% of 320,000 active. S. cerevisiae Mot1-301 growth rescue, ATP luminescence, 38.5C; percent above DMSO median, 100 means doubled. growth rescue, % at 18.8 µM;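 active means every valid replicate shows activation above 250% relative to neutral control wells; inactive means the rest, any valid replicate at or below 250%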
V-ATPase pHluor – regulators of yeast V-ATPase proton transport | S. cerevisiae, pHLuorin cytosolic pH fluorescence | response, % at 10 µM | 0.37% of 350,000 active | AID 504577; in the data active means response mostly above about 7.3%, no sharp cut-off; inactive means mostly below about 5.4%; further: actives read high
ATG4B inhibitor – inhibitors of human ATG4B cysteine protease. 0.51% of 340,000 active. AID 504462. Q9Y4P1. inhibition, % at 8.33 µM. ATG4B cleavage of LC3-PLA2, NBD-HPC fluorescence, 1 h; in the data active means inhibition above about 40%
Target sequence (Q9Y4P1 whole entry, looked up): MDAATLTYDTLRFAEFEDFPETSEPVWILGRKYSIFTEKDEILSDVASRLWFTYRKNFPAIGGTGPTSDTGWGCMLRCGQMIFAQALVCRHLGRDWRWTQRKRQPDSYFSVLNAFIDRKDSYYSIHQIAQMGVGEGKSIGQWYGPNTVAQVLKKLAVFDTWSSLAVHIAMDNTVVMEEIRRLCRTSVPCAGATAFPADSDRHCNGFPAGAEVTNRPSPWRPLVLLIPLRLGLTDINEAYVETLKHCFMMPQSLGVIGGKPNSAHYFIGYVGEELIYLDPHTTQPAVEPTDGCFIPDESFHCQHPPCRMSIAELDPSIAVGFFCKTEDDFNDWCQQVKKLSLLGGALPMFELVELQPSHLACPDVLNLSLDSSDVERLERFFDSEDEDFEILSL
Efflux pump mplx – inhibitors of Candida antifungal efflux pumps expressed in yeast; S. cerevisiae Candida pump triplex, Nile Red efflux; inhibition, % at 10 µM; 0.44% of 330,000 active;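 active means plate passing quality check with inhibition over a set limit, or well fluorescence over plate mean plus 4 SD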;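 further: Nile Red retained in pooled yeast measured as flow cytometry median fluorescence; higher means more Nile Red kept so more efflux inhibition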
ATG4B confirm – ATG4B (human) inhibition, single-dose confirmed. shares compounds with ATG4B inhibitor. ATG4B protease fluorescent substrate cleavage assay. inhibition, % at 8.33 µM. 92% of 320 active. AID 504757; in the data active means inhibition above about 39%
PLA2 ctr – inhibits human PLA2, flagging false ATG4B inhibitors; 66% of 1,600 active; AID 588402; purified PLA2, NBD-C6-HPC fluorescence, 45 min; shares compounds with ATG4B inhibitor; inhibition, % at 8.33 µM; in the data active means inhibition above about 50%
Target sequence (P04054 whole entry, looked up): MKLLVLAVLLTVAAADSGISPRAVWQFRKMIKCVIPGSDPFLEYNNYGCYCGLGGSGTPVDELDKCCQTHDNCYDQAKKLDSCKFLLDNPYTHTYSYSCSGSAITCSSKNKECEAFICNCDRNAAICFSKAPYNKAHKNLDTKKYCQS
Of the large screens only hits and unclear results are named; the others gave an inactive call (follow-up assays come after a bar, where shown). Hits are enriched below; roughly 2.5% of the tested compounds scored in any of these assays.

Cc1cc(C)cc(N2C(=O)CN(Cc3sccc3C)C2=S)c1	ATG4B inhibitor 94 | PLA2 ctr 94
Cc1ccc(-n2c(SCc3ccc([N+](=O)[O-])cc3)nc3ccccc3c2=O)cc1	ATG4B inhibitor 40.8 | PLA2 ctr inactive
COc1ccc(CNC(=O)CCCC(=O)n2nc(C)c3ccccc32)cc1	none
O=C(CCC1CCCC1)Nc1ccccc1-c1ccccc1	ATG4B inhibitor 45 | PLA2 ctr 50
Oc1nc(Nc2cccc(Cl)c2)sc1/C=C1\C=Nc2ccccc21	ATG4B inhibitor 73.4 | PLA2 ctr 83.3
COc1ccc(C2=NNC(c3cccnc3)=Nc3ccc(OC)cc32)cc1	none
CC(C)(C)NC(=O)c1ccc2c(c1)C1C3CCC(C3)C1C(c1ccccc1)N2 (configuration not stated)	none
Cc1cc(S(=O)(=O)N2CCN(c3ccccc3C)CC2)ccc1F	ATG4B inhibitor 45 | PLA2 ctr 52
O=c1c2ccccc2nc(/C=C/c2c[nH]c3ccccc23)n1-c1ccc([N+](=O)[O-])cc1	ATG4B inhibitor 57.0 | PLA2 ctr inactive
NC(=O)c1ncc(C(F)(F)F)cc1Oc1cccnc1	none
CCc1nn(CCCC(=O)NCc2ccccc2Br)c(=O)c2cc3occc3n12	ATG4B inhibitor 50.5 | ATG4B confirm 65.6 | PLA2 ctr inactive
CCN(CC)Cc1c(O)ccc2c(=O)c(-c3ccc4c(c3)OCCO4)coc12	none
Cc1cccc(NC(=S)NNC(=O)c2csc3c2CCCC3)c1	ATG4B inhibitor 43 | ATG4B confirm 71 | PLA2 ctr inactive
Cc1ccc(S(=O)(=O)NCC(=O)N/N=C/c2ccccc2O)cc1	none
CC(=O)c1sc(N/N=C\c2ccc(Br)cc2)nc1C	none
O=C(NCc1ccccc1Cl)c1ccccc1Oc1ccccc1	ATG4B inhibitor 53 | PLA2 ctr inactive
O=C(NCCc1cn2ccccc2n1)C1CCCCC1	none
O=c1[nH]c(Nc2ccccc2)cc2ccccc12	none | ATG4B confirm 75 | PLA2 ctr inactive
Cc1cc([N+](=O)[O-])nn1CCCC(=O)Nc1cc(Oc2ccc(F)cc2)cc([N+](=O)[O-])c1	ATG4B inhibitor 61.1 | PLA2 ctr 62.1
CCOC(=O)c1c(C)nc2sc(C(N)=O)c(N)c2c1-c1ccccc1	ATG4B inhibitor 54.2 | PLA2 ctr 60.7
CC(C)(C)n1ncc2c(=O)n(Cc3ccccc3Br)cnc21	ATG4B inhibitor 41 (no result: AI-2 QS mod) | ATG4B confirm 69 | PLA2 ctr inactive
CC(=O)OC[C@H]1O[C@@H](O[C@H]2C[C@]3(C)C(C[C@@H](O)C4C([C@]5(C)CC[C@@H](C(C)(C)O)O5)CC[C@]43C)[C@@]3(C)CC[C@H](O)C(C)(C)C23)[C@H](O[C@@H]2O[C@@H](C)[C@H](O)[C@@H](O)[C@H]2O)[C@@H](O)[C@@H]1O (some centres not stated)	none (no result: AI-2 QS mod)
CCOC(=O)c1c(C)[nH]c(C)c1C(=O)CSc1nc2ccccc2c(=O)n1-c1ccc(CC)cc1	ATG4B inhibitor 52.1 | PLA2 ctr 66.5
CC1CCCC(C)N1CC(O)COCc1ccccc1F (configuration not stated)	none
CCCCCCSc1nnc(-c2cnn(-c3ccccc3)c2-n2cccc2)n1C	ATG4B inhibitor 44 | PLA2 ctr 58
COc1cc(C(N)=O)cc(Br)c1OCc1ccccc1	ATG4B inhibitor 69.6 | PLA2 ctr 71.4
O=[N+]([O-])c1ccc(NC(=S)NCc2ccc(F)cc2)cc1	ATG4B inhibitor 57 | PLA2 ctr 68
CCc1ccc(OCC(=O)NNC(=S)NC(=O)C2CCCCC2)c(Br)c1	none
Cc1c(Cl)c([N+](=O)[O-])nn1CCCC(=O)Nc1cccc(Cl)c1	ATG4B inhibitor 75 | PLA2 ctr 78
CCOc1ccc(OCC(=O)c2c(O)c3ccccc3oc2=O)cc1	none
C/C(=N\NC(N)=O)c1ccccc1Cl	none
O=S(=O)(c1ccc2c(c1)C(O)c1ccccc1CC2)C(F)(F)F (configuration not stated)	ATG4B inhibitor 40 (no result: AI-2 QS mod) | PLA2 ctr 60
CCOc1cc2c3c(c1)C1(Nc4ccccc4S1)C(=O)N3C(C)(C)CC2C (configuration not stated)	ATG4B inhibitor 43.2 | PLA2 ctr inactive
O=C(O)CSc1nnnn1C1CCCCC1	none
CCc1nc(N2CCN(C(=O)c3ccccc3)CC2)c2c3c(sc2n1)CCCC3	ATG4B inhibitor 75 | PLA2 ctr 82
CC1(C)Cc2ccccc2C(NN=C2CCCC2)=N1	none
CCOC(=O)c1c(C)[nH]c(C)c1C(=O)CSc1nc2ccccc2n1CC	none
O=C(O)c1oc2ccccc2c1-n1cccc1	ATG4B inhibitor 58 | PLA2 ctr 57
CN(Cc1ccsc1)C(=O)Cn1cc(Br)ccc1=O	none
COc1cc(C(N)=O)cc(Br)c1OC	none
Cc1ccc(S(=O)(=O)N(C)C[C@H]2OCCCC[C@@H](C)Oc3ccc(NC(=O)Cc4ccccc4)cc3C(=O)N([C@H](C)CO)C[C@@H]2C)cc1	none (no result: AI-2 QS mod, Mot1-301 SUMO, ATG4B inhibitor, Efflux pump mplx)
CC(OC(=O)CN1C(=O)c2ccccc2C1=O)C(=O)N(C)c1ccccc1 (configuration not stated)	none
CCOc1c(CNc2nnnn2C)cccc1OC	none
CCCOc1c(Br)cc(C(N)=O)cc1OCC	Mot1-301 SUMO 315.9, ATG4B inhibitor 41.9 | PLA2 ctr 56.1
O=C(CCC1CCCCC1)Nc1ccccc1-c1ccccc1	ATG4B inhibitor 53 | PLA2 ctr 54
Cc1ccc(NC(=O)COC(=O)c2ccco2)cc1S(=O)(=O)N1CCCCC1	none (no result: AI-2 QS mod, Mot1-301 SUMO, ATG4B inhibitor, Efflux pump mplx)
Cc1ccc(S(=O)(=O)CC(=O)c2ccc([N+](=O)[O-])cc2)cc1	none
COc1cccc(CN(C)C(=O)CCc2nnc(-c3ccsc3)o2)c1	none
O=[N+]([O-])c1ccccc1-c1ccc(CN2CCN(c3ccccc3)CC2)o1	none
O=C(c1cccc(S(=O)(=O)N2CCOCC2)c1)N1CCN(c2ccccc2)CC1	none (no result: AI-2 QS mod)
CCOc1ccc(-n2c(SCC(=O)c3c(N)n(C)c(=O)n(C)c3=O)nnc2-c2cccnc2)cc1	none
CC(C)(C)C(=O)OCCNc1nc(-c2ccccc2)nc2ccccc12	ATG4B inhibitor 54 | PLA2 ctr 63
COc1ccccc1OCC(=O)Nc1cc(S(=O)(=O)N2CCCCC2)ccc1N1CCCCC1	ATG4B inhibitor 41.8 | PLA2 ctr inactive
O=C(NC1CCCCC1)N1CCN(c2ncccn2)CC1	none
CCn1cc(S(=O)(=O)N2CCN(Cc3ccc(F)cc3)CC2)cn1	none
NC(=O)c1ccc2c(=O)c(O)c(-c3cc(Cl)c(N)c(Cl)c3)[nH]c2c1	none
CS(=O)(=O)CCC(C(=O)Nc1ccc2c(c1)OCO2)N1Cc2ccccc2C1=O (configuration not stated)	none
N#C/C(=C\c1coc2ccc(O)cc2c1=O)C(=O)Nc1nc2ccccc2s1	AI-2 QS mod inconclusive, ATG4B inhibitor 54.5 | PLA2 ctr inactive
CCc1ccc(N2C(=O)CN(Cc3sccc3C)C2=S)cc1	ATG4B inhibitor 92 | PLA2 ctr 98
